Targets include ALX4 (Homo sapiens, UniProt Q9H161 200-286, Q225E); HOXB6 (Homo sapiens, UniProt P17509 132-218, K202E); ALX3 (Homo sapiens, UniProt O95076 139-225, N203Q).
Experiment in all cases: PBM; 200 nM protein, PBS
Conditions in all cases: dsDNA, one strand shown

For test [1], the target named is HOXB9 (Homo sapiens, UniProt P17482 171-250, T197M).
Test [2] has as its target HOXC9 (Homo sapiens, UniProt P31274 178-260, K195R).
Test [3] concerns the target HOXC10 (Homo sapiens, UniProt Q9NYD6 254-340).
The target in test [4] is HOXA2 (Homo sapiens, UniProt O43364 129-215, R185T).
Test [5] deals with HOXB9 (Homo sapiens, UniProt P17482 171-250).
The target of test [6] is HOXC9 (Homo sapiens, UniProt P31274 178-260).
Test [7] deals with HOXD13 (Homo sapiens, UniProt P35453 263-343, T313R).
In test [8] the target is HOXC9 (Homo sapiens, UniProt P31274 178-260, R193K).
In test [9] the target is HOXA2 (Homo sapiens, UniProt O43364 129-215, R185K).
For test [10], the target named is HOXD13 (Homo sapiens, UniProt P35453 263-343).
Test [11] deals with HOXC10 (Homo sapiens, UniProt Q9NYD6 254-340, K271E).
The target in test [12] is HOXD13 (Homo sapiens, UniProt P35453 263-343, T313A).
Test [13] concerns the target HOXB9 (Homo sapiens, UniProt P17482 171-250, R186Q).
The target in test [14] is HOXC9 (Homo sapiens, UniProt P31274 178-260, R222W).
Test [15] deals with HOXA2 (Homo sapiens, UniProt O43364 129-215, Y150S).
For test [16], the target named is HOXA2 (Homo sapiens, UniProt O43364 129-215).
The target in test [17] is T1, VENTX (Homo sapiens, UniProt O95231 78-163, R121Q).
T1 sequence: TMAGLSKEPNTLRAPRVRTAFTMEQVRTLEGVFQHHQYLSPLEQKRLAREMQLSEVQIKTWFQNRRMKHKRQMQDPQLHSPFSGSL

For test [18], the target named is T2, VENTX (Homo sapiens, UniProt O95231 78-163, Y115F).
T2 sequence: T1 sequence with Y38F, Q44R

Residue numbers refer to the chain shown, from its start.

Sequence of HOXC9 (Homo sapiens, UniProt P31274 178-260, R193K) (P31274 178-260 R193K): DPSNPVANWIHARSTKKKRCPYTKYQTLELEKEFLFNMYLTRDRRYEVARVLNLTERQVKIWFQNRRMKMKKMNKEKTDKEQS
Sequence of HOXB9 (Homo sapiens, UniProt P17482 171-250, T197M) (P17482 171-250 T197M): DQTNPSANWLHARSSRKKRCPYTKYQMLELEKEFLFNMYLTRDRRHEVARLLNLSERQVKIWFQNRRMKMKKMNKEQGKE
Sequence of HOXD13 (Homo sapiens, UniProt P35453 263-343, T313A) (P35453 263-343 T313A): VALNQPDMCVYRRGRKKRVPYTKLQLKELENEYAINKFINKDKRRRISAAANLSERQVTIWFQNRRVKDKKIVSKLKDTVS
Sequence of HOXC10 (Homo sapiens, UniProt Q9NYD6 254-340) (Q9NYD6 254-340): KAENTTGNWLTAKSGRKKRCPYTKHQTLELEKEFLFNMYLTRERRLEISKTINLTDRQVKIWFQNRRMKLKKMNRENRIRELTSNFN
Sequence of HOXD13 (Homo sapiens, UniProt P35453 263-343, T313R) (P35453 263-343 T313R): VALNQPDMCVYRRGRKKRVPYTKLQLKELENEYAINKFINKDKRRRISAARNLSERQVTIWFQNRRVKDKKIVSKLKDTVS
Sequence of HOXB9 (Homo sapiens, UniProt P17482 171-250) (P17482 171-250): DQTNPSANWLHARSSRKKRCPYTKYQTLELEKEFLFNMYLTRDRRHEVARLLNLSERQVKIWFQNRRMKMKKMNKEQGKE
Sequence of HOXC9 (Homo sapiens, UniProt P31274 178-260) (P31274 178-260): as the sequence (P31274 178-260 R193K) above, with K16R counted along it
Sequence of HOXC10 (Homo sapiens, UniProt Q9NYD6 254-340, K271E) (Q9NYD6 254-340 K271E): as the sequence (Q9NYD6 254-340) above, with K18E counted along it
Sequence of HOXB9 (Homo sapiens, UniProt P17482 171-250, R186Q) (P17482 171-250 R186Q): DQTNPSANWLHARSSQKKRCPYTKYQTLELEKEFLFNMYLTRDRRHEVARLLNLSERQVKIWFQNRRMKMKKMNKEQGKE
Sequence of HOXC9 (Homo sapiens, UniProt P31274 178-260, K195R) (P31274 178-260 K195R): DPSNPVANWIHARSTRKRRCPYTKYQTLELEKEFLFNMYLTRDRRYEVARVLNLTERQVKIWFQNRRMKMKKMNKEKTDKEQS
Sequence of HOXD13 (Homo sapiens, UniProt P35453 263-343) (P35453 263-343): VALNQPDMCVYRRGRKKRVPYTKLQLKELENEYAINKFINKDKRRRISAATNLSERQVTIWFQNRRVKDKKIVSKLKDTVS
Sequence of HOXC9 (Homo sapiens, UniProt P31274 178-260, R222W) (P31274 178-260 R222W): as the sequence (P31274 178-260 R193K) above, with K16R, R45W counted along it
Sequence of ALX4 (Q9H161 200-286 Q225E): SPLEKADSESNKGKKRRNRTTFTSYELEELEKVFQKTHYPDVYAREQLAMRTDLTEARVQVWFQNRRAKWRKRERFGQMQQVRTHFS
Sequence of HOXA2 (Homo sapiens, UniProt O43364 129-215, R185T) (O43364 129-215 R185T): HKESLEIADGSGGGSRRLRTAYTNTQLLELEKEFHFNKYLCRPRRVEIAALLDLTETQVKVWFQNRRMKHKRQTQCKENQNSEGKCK
Sequence of ALX3 (O95076 139-225 N203Q): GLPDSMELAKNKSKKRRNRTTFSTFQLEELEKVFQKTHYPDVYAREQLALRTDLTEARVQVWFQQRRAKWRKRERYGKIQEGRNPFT
Sequence of HOXA2 (Homo sapiens, UniProt O43364 129-215, Y150S) (O43364 129-215 Y150S): as the sequence (O43364 129-215 R185T) above, with Y22S, T57R counted along it
Sequence of HOXA2 (Homo sapiens, UniProt O43364 129-215, R185K) (O43364 129-215 R185K): as the sequence (O43364 129-215 R185T) above, with T57K counted along it
Sequence of HOXB6 (P17509 132-218 K202E): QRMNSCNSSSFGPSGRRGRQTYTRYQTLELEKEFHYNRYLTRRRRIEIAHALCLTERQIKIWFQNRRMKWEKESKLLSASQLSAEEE
Sequence of HOXA2 (Homo sapiens, UniProt O43364 129-215) (O43364 129-215): as the sequence (O43364 129-215 R185T) above, with T57R counted along it

For CAATAAAC, the binding signal was 9.69 upbm affinity estimate (log intensity, higher = more binding, comparable within an allelic series) in the test with HOXB9 [1]; 12.5 upbm affinity estimate (log intensity, higher = more binding, comparable within an allelic series) with HOXC9 [2]; 12.2 upbm affinity estimate (log intensity, higher = more binding, comparable within an allelic series) with HOXC10 [3]; 10.6 upbm affinity estimate (log intensity, higher = more binding, comparable within an allelic series) in the test with ALX4; 9.38 upbm affinity estimate (log intensity, higher = more binding, comparable within an allelic series) with HOXA2 [4]; 11.8 upbm affinity estimate (log intensity, higher = more binding, comparable within an allelic series) with HOXB9 [5]. For the same sequence, the binding signal in the test with HOXC9 [6] is 12.7 upbm affinity estimate (log intensity, higher = more binding, comparable within an allelic series); with HOXD13 [7], 10.9 upbm affinity estimate (log intensity, higher = more binding, comparable within an allelic series); in the test with HOXC9 [8], 12.5 upbm affinity estimate (log intensity, higher = more binding, comparable within an allelic series); with HOXA2 [9], 11.7 upbm affinity estimate (log intensity, higher = more binding, comparable within an allelic series); in the test with HOXD13 [10], 12.2 upbm affinity estimate (log intensity, higher = more binding, comparable within an allelic series); in the test with HOXC10 [11], 11.4 upbm affinity estimate (log intensity, higher = more binding, comparable within an allelic series). Moreover, the binding signal with HOXD13 [12] is 11.9 upbm affinity estimate (log intensity, higher = more binding, comparable within an allelic series); with HOXB9 [13], 11.5 upbm affinity estimate (log intensity, higher = more binding, comparable within an allelic series); with HOXC9 [14] it was 11.1 upbm affinity estimate (log intensity, higher = more binding, comparable within an allelic series); with HOXA2 [15] it was 10.7 upbm affinity estimate (log intensity, higher = more binding, comparable within an allelic series); in the test with HOXA2 [16], 9.11 upbm affinity estimate (log intensity, higher = more binding, comparable within an allelic series).

In the case of TAATCGGA, the binding signal with VENTX [17] was 10.4 upbm affinity estimate (log intensity, higher = more binding, comparable within an allelic series); with VENTX [18], 10.6 upbm affinity estimate (log intensity, higher = more binding, comparable within an allelic series).

With ATAATAAT, the binding signal in the test with HOXB9 [1] is 9.97 upbm affinity estimate (log intensity, higher = more binding, comparable within an allelic series); with HOXC9 [2], 12.6 upbm affinity estimate (log intensity, higher = more binding, comparable within an allelic series); in the test with HOXB6 it was 10 upbm affinity estimate (log intensity, higher = more binding, comparable within an allelic series); with ALX3, 8.6 upbm affinity estimate (log intensity, higher = more binding, comparable within an allelic series).

Consider ATCATAAA, for which the binding signal with HOXB9 [1] was 9.69 upbm affinity estimate (log intensity, higher = more binding, comparable within an allelic series); with HOXC9 [2] it was 12.7 upbm affinity estimate (log intensity, higher = more binding, comparable within an allelic series); with HOXC10 [3], 12.5 upbm affinity estimate (log intensity, higher = more binding, comparable within an allelic series); with HOXB9 [5], 11.9 upbm affinity estimate (log intensity, higher = more binding, comparable within an allelic series); with HOXC9 [6] it was 12.8 upbm affinity estimate (log intensity, higher = more binding, comparable within an allelic series); with HOXD13 [7] it was 10.8 upbm affinity estimate (log intensity, higher = more binding, comparable within an allelic series). The binding signal with HOXC9 [8] is 12.7 upbm affinity estimate (log intensity, higher = more binding, comparable within an allelic series); with HOXD13 [10], 11.8 upbm affinity estimate (log intensity, higher = more binding, comparable within an allelic series); with HOXC10 [11], 11.8 upbm affinity estimate (log intensity, higher = more binding, comparable within an allelic series); with HOXD13 [12], 11.8 upbm affinity estimate (log intensity, higher = more binding, comparable within an allelic series); in the test with HOXB9 [13], 11.7 upbm affinity estimate (log intensity, higher = more binding, comparable within an allelic series); with HOXC9 [14] it was 10.9 upbm affinity estimate (log intensity, higher = more binding, comparable within an allelic series).

In the case of ATAAAACA, the binding signal is 9.83 upbm affinity estimate (log intensity, higher = more binding, comparable within an allelic series) in the test with HOXB9 [1]; 12.4 upbm affinity estimate (log intensity, higher = more binding, comparable within an allelic series) with HOXC9 [2]; 12.2 upbm affinity estimate (log intensity, higher = more binding, comparable within an allelic series) in the test with HOXC10 [3]; 11.8 upbm affinity estimate (log intensity, higher = more binding, comparable within an allelic series) with HOXB9 [5]; 12.5 upbm affinity estimate (log intensity, higher = more binding, comparable within an allelic series) in the test with HOXC9 [6]; 10.7 upbm affinity estimate (log intensity, higher = more binding, comparable within an allelic series) in the test with HOXD13 [7]. Also, the binding signal with HOXC9 [8] was 12.5 upbm affinity estimate (log intensity, higher = more binding, comparable within an allelic series); with HOXD13 [10], 11.9 upbm affinity estimate (log intensity, higher = more binding, comparable within an allelic series); in the test with HOXC10 [11] it was 11.6 upbm affinity estimate (log intensity, higher = more binding, comparable within an allelic series); with HOXD13 [12], 11.6 upbm affinity estimate (log intensity, higher = more binding, comparable within an allelic series); with HOXB9 [13], 11.5 upbm affinity estimate (log intensity, higher = more binding, comparable within an allelic series); with HOXC9 [14], 11.1 upbm affinity estimate (log intensity, higher = more binding, comparable within an allelic series).

For TCGTTAAA, the binding signal in the test with HOXB9 [1] was 9.96 upbm affinity estimate (log intensity, higher = more binding, comparable within an allelic series); with HOXC9 [2] it was 12.5 upbm affinity estimate (log intensity, higher = more binding, comparable within an allelic series); in the test with HOXC10 [3] it was 12.4 upbm affinity estimate (log intensity, higher = more binding, comparable within an allelic series); with HOXB9 [5], 11.7 upbm affinity estimate (log intensity, higher = more binding, comparable within an allelic series); with HOXC9 [6], 12.7 upbm affinity estimate (log intensity, higher = more binding, comparable within an allelic series); in the test with HOXD13 [7] it was 10.8 upbm affinity estimate (log intensity, higher = more binding, comparable within an allelic series). The binding signal with HOXC9 [8] was 12.4 upbm affinity estimate (log intensity, higher = more binding, comparable within an allelic series); in the test with HOXD13 [10], 12 upbm affinity estimate (log intensity, higher = more binding, comparable within an allelic series); in the test with HOXC10 [11] it was 12.1 upbm affinity estimate (log intensity, higher = more binding, comparable within an allelic series); with HOXD13 [12], 11.7 upbm affinity estimate (log intensity, higher = more binding, comparable within an allelic series); with HOXB9 [13], 11.3 upbm affinity estimate (log intensity, higher = more binding, comparable within an allelic series); with HOXC9 [14], 10.9 upbm affinity estimate (log intensity, higher = more binding, comparable within an allelic series).

The values above are taken from paper PMC11006913.
